Test results: PubChem BioAssay AID1159580 (chemical genetic matrix, 2015)
Screen size: about 5,500 compounds; about 2,000 (36%) were called active. Another 18% or so got no clear call; they are omitted. Cut-off read from the data, not from the text of the source: active = normalized growth mostly below about 0.91 (no sharp cut-off); inconclusive = no clear call, values can overlap the other calls; inactive = mostly above about 0.92. The list shows a part of the results.

Test: chemical genetic growth profiling, strain panel (AID 1159580);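 note: tested at 20 µM; growth read once vehicle control cultures reached saturation at 30 °C; 1 = growth at the plate median or of vehicle wells; lower values mean less growth of the strain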
Details: growth OD

Measured: normalized growth

C/C=C(/C)C(=O)O[C@@H]1[C@H](OC(C)=O)[C@@]2(CO)C(CC1(C)C)C1=CCC3[C@@]4(C)CC[C@H](O[C@@H]5O[C@H](C(=O)O)[C@@H](O[C@@H]6O[C@H](CO)[C@@H](O)[C@H](O)[C@H]6O)[C@H](O)[C@H]5O[C@@H]5O[C@H](CO)[C@@H](O)[C@H](O)[C@H]5O)[C@](C)(CO)C4CC[C@@]3(C)[C@]1(C)C[C@H]2O (some centres not stated)
inactive: S. cerevisiae deletion strains, locus YKL009W, strain mrt4, stronger effect = lower value 1.06 | S. cerevisiae deletion strains, locus YKL068W, stronger effect = lower value 1.01 | S. cerevisiae deletion strains, locus YKL085W, strain MDH1 (second series), stronger effect = lower value 1.06 | S. cerevisiae deletion strains, locus YKL085W, strain MDH1, stronger effect = lower value 1.06 | S. cerevisiae deletion strains, locus YKL160W, strain elf1, stronger effect = lower value 1.02 | S. cerevisiae deletion strains, locus YKR001C, strain vps1, stronger effect = lower value 1.01 | S. cerevisiae deletion strains, locus YKR026C, strain gcn3, stronger effect = lower value 0.99 | S. cerevisiae deletion strains, locus YKR091W, strain srl3, stronger effect = lower value 0.99 | S. cerevisiae deletion strains, locus YLL001W, strain dnm1, stronger effect = lower value 1.01 | S. cerevisiae deletion strains, locus YLL026W, stronger effect = lower value 0.988 | S. cerevisiae deletion strains, locus YLL041C, strain sdh2, stronger effect = lower value 0.983 | S. cerevisiae deletion strains, locus YLR027C, strain aat2, stronger effect = lower value 0.996 | S. cerevisiae deletion strains, locus YLR039C, strain RIC1, stronger effect = lower value 1.04 | S. cerevisiae deletion strains, locus YLR058C, strain SHM2, stronger effect = lower value 1.01 | S. cerevisiae deletion strains, locus YLR102C, strain apc9, stronger effect = lower value 1.02 | S. cerevisiae deletion strains, locus YLR113W, strain HOG1, stronger effect = lower value 0.967 | S. cerevisiae deletion strains, locus YLR221C, strain rsa3, stronger effect = lower value 1 | S. cerevisiae deletion strains, locus YLR258W, strain gsy2, stronger effect = lower value 0.981 | S. cerevisiae deletion strains, locus YLR262C, strain YPT6 (second series), stronger effect = lower value 1.01 | S. cerevisiae deletion strains, locus YLR262C, strain YPT6, stronger effect = lower value 1.08 | S. cerevisiae deletion strains, locus YLR268W, strain sec22, stronger effect = lower value 1.04 | S. cerevisiae deletion strains, locus YLR320W, strain mms22, stronger effect = lower value 0.973 | S. cerevisiae deletion strains, locus YLR330W, strain CHS5, stronger effect = lower value 1.01 | S. cerevisiae deletion strains, locus YLR342W, strain FKS1 (second series), stronger effect = lower value 1.05 | S. cerevisiae deletion strains, locus YLR342W, strain FKS1, stronger effect = lower value 0.988 | S. cerevisiae deletion strains, locus YLR357W, strain rsc2, stronger effect = lower value 0.984 | S. cerevisiae deletion strains, locus YLR370C, strain arc18, stronger effect = lower value 0.992 | S. cerevisiae deletion strains, locus YLR371W, strain rom2, stronger effect = lower value 1.03 | S. cerevisiae deletion strains, locus YLR384C, strain iki3, stronger effect = lower value 1 | S. cerevisiae deletion strains, locus YLR418C, strain cdc73, stronger effect = lower value 1 | S. cerevisiae deletion strains, locus YML016C, strain PPZ1, stronger effect = lower value 1.01 | S. cerevisiae deletion strains, locus YML032C, strain rad52, stronger effect = lower value 1.03 | S. cerevisiae deletion strains, locus YML120C, strain ndi1, stronger effect = lower value 1.01 | S. cerevisiae deletion strains, locus YML124C, strain tub3, stronger effect = lower value 1.02 | S. cerevisiae deletion strains, locus YMR058W, strain fet3, stronger effect = lower value 0.99 | S. cerevisiae deletion strains, locus YMR078C, strain ctf18, stronger effect = lower value 1.02 | S. cerevisiae deletion strains, locus YMR125W, strain sto1, stronger effect = lower value 0.959 | S. cerevisiae deletion strains, locus YMR129W, stronger effect = lower value 0.979 | S. cerevisiae deletion strains, locus YMR205C, strain PFK2, stronger effect = lower value 0.925 | S. cerevisiae deletion strains, locus YMR223W, strain ubp8, stronger effect = lower value 1.02 | S. cerevisiae deletion strains, locus YMR231W, strain pep5, stronger effect = lower value 0.973 | S. cerevisiae deletion strains, locus YMR307W, strain GAS1, stronger effect = lower value 1.08 | S. cerevisiae deletion strains, locus YNL067W, strain RPL9B, stronger effect = lower value 1.02 | S. cerevisiae deletion strains, locus YNL071W, strain lat1, stronger effect = lower value 1 | S. cerevisiae deletion strains, locus YNL183C, strain NPR1, stronger effect = lower value 0.969 | S. cerevisiae deletion strains, locus YNL209W, strain ssb2, stronger effect = lower value 0.988 | S. cerevisiae deletion strains, locus YNL233W, strain BNI4, stronger effect = lower value 1.01 | S. cerevisiae deletion strains, locus YNL248C, strain rpa49, stronger effect = lower value 1.02 | S. cerevisiae deletion strains, locus YNL250W, strain rad50, stronger effect = lower value 1.04 | S. cerevisiae deletion strains, locus YNL271C, strain bni1, stronger effect = lower value 1.03 | S. cerevisiae deletion strains, locus YNL298W, strain CLA4, stronger effect = lower value 1.01 | S. cerevisiae deletion strains, locus YNL307C, strain MCK1, stronger effect = lower value 1.03 | S. cerevisiae deletion strains, locus YNL322C, strain KRE1 (second series), stronger effect = lower value 0.983 | S. cerevisiae deletion strains, locus YNL322C, strain KRE1, stronger effect = lower value 1.01 | S. cerevisiae deletion strains, locus YNR049C, strain mso1, stronger effect = lower value 0.982 | S. cerevisiae deletion strains, locus YNR052C, strain pop2, stronger effect = lower value 1.02 | S. cerevisiae deletion strains, locus YOL006C, strain TOP1, stronger effect = lower value 0.991 | S. cerevisiae deletion strains, locus YOL012C, strain htz1 1.42 | S. cerevisiae deletion strains, locus YOL147C, strain pex11, stronger effect = lower value 1.02 | S. cerevisiae deletion strains, locus YOR001W, strain rrp6, stronger effect = lower value 0.992 | S. cerevisiae deletion strains, locus YOR061W, strain CKA2, stronger effect = lower value 1.01 | S. cerevisiae deletion strains, locus YOR069W, strain VPS5, stronger effect = lower value 1 | S. cerevisiae deletion strains, locus YOR070C, strain gyp1, stronger effect = lower value 1 | S. cerevisiae deletion strains, locus YOR080W, strain dia2, stronger effect = lower value 0.968 | S. cerevisiae deletion strains, locus YOR083W, strain WHI5, stronger effect = lower value 1.02 | S. cerevisiae deletion strains, locus YOR106W, strain vam3, stronger effect = lower value 1.01 | S. cerevisiae deletion strains, locus YOR136W, strain idh2, stronger effect = lower value 1.02 | S. cerevisiae deletion strains, locus YOR144C, strain elg1, stronger effect = lower value 1.02 | S. cerevisiae deletion strains, locus YOR184W, strain ser1, stronger effect = lower value 1.02 | S. cerevisiae deletion strains, locus YOR231W, strain MKK1, stronger effect = lower value 0.967 | S. cerevisiae deletion strains, locus YOR265W, strain rbl2, stronger effect = lower value 0.993 | S. cerevisiae deletion strains, locus YOR270C, strain vph1, stronger effect = lower value 0.883 | S. cerevisiae deletion strains, locus YOR290C, strain snf2, stronger effect = lower value 0.966 | S. cerevisiae deletion strains, locus YOR316C, strain cot1, stronger effect = lower value 1.02 | S. cerevisiae deletion strains, locus YPL051W, strain arl3, stronger effect = lower value 1.02 | S. cerevisiae deletion strains, locus YPL055C, strain LGE1, stronger effect = lower value 1 | S. cerevisiae deletion strains, locus YPL078C, strain atp4, stronger effect = lower value 1.01 | S. cerevisiae deletion strains, locus YPL106C, strain sse1, stronger effect = lower value 0.981 | S. cerevisiae deletion strains, locus YPL240C, strain hsp82, stronger effect = lower value 1.01 | S. cerevisiae deletion strains, locus YPL241C, strain CIN2, stronger effect = lower value 1 | S. cerevisiae deletion strains, locus YPL256C, strain CLN2, stronger effect = lower value 0.967 | S. cerevisiae deletion strains, locus YPR119W, strain clb2, stronger effect = lower value 1.03 | S. cerevisiae deletion strains, locus YPR141C, strain kar3, stronger effect = lower value 1.04 | S. cerevisiae deletion strains, locus YPR163C, strain tif3, stronger effect = lower value 1.02 | S. cerevisiae deletion strains, locus YPR167C, strain met16, stronger effect = lower value 1.02 | S. cerevisiae deletion strains, strain wtn01, stronger effect = lower value 1.02 | S. cerevisiae strains, strain wild type, stronger effect = lower value 1.01
